# From PubChem BioAssay
# This is one part of the list. Activity calls are given as the source filed them. Cut-off read from the data, not from the text of the source, unless noted: active = response below about 74% or above about 130%; inactive = in between.
# Assays:
# [1] = molecular target: Regulator of G-protein signaling 16 (Homo sapiens) (UniProt O15492); test: small molecules altering RGS protein interactions with GNAO1 – biochemical, multiplexed beads, flow cytometry, RGS4/7/8/16/19, primary screen (AID 1504); conditions: multiplexed bead flow cytometry, measured here: RGS16 interaction, at 10 µM;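 note: fluorescently labeled Galpha-o bound to GDP with aluminium fluoride binding biotinylated RGS beads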
# [2] = molecular target: Regulator of G-protein signaling 19 (Homo sapiens) (UniProt P49795); test: as above; conditions: multiplexed bead flow cytometry, measured here: RGS19 interaction, at 10 µM
# [3] = molecular target: Regulator of G-protein signaling 7 (Homo sapiens) (UniProt P49802); test: as above; conditions: multiplexed bead flow cytometry, measured here: RGS7 interaction, at 10 µM
# [4] = molecular target: Regulator of G-protein signaling 8 (Homo sapiens) (UniProt P57771); test: as above; conditions: multiplexed bead flow cytometry, measured here: RGS8 interaction, at 10 µM
# [5] = interference with biotin-avidin bead interaction – biochemical, flow cytometry, bead-based, counter-screen for RGS protein interaction modulators (AID 1783;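 active = inhibition above 50%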;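 note: median green fluorescence of gated singlet beads compared with DMSO control wells; 0% = DMSO wells and 100% = complete loss of bead fluorescence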); conditions: streptavidin beads, fluorescein-biotin binding; at 10 µM, stronger effect = higher value
# [6] = molecular target: Guanine nucleotide-binding protein G(o) subunit alpha (Homo sapiens) (UniProt P09471); test: retest of RGS8-Galphao interaction hits – biochemical, multiplexed bead flow cytometry, single concentration, confirmation (AID 1836; in the data active = binding response below about 72% or above about 130%; inactive = in between;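 note: Galphao activated as GDP AlF4 complex before binding bead RGS8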); conditions: bead-based flow cytometry RGS8-Galphao binding, fluorescence; at 10 µM; actives lie on both sides
# Guanine nucleotide-binding protein G(o) subunit alpha (Homo sapiens), sequence (P09471 whole entry, looked up): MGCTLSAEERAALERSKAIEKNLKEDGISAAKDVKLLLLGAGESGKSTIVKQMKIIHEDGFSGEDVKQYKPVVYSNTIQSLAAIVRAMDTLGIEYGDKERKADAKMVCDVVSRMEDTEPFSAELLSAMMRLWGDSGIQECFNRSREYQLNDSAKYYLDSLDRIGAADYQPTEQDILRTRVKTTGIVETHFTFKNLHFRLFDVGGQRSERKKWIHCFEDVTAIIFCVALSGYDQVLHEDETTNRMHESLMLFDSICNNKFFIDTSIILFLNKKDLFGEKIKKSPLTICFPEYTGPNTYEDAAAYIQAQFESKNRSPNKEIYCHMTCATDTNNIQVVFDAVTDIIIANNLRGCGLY
# [7] = molecular target: Guanine nucleotide-binding protein G(o) subunit alpha (Homo sapiens) (UniProt P09471); test: retest of RGS7-Galphao interaction hits – biochemical, multiplexed bead flow cytometry, single concentration, confirmation (AID 1837; in the data active = response below about 75% or above about 130%; inactive = in between;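 note: fluorescent Galphao activated with GDP and aluminum fluoride binding bead-coupled RGS7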); conditions: bead-based flow cytometry RGS7-Galphao binding; at 10 µM; actives lie on both sides
# [8] = molecular target: Regulator of G-protein signaling 16 (Homo sapiens) + Guanine nucleotide-binding protein G(o) subunit alpha (Homo sapiens) (UniProt O15492+P09471); test: RGS16 and Galphao interaction regulators – biochemical, single concentration, multiplexed bead flow cytometry, confirmation (AID 1838); conditions: bead-based flow cytometry, at 10 µM, actives lie on both sides;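 note: Galphao activated as the GDP aluminium fluoride complex binding bead-coupled RGS16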
# Regulator of G-protein signaling 16 (Homo sapiens) + Guanine nucleotide-binding protein G(o) subunit alpha (Homo sapiens), sequence (O15492 whole entry, looked up): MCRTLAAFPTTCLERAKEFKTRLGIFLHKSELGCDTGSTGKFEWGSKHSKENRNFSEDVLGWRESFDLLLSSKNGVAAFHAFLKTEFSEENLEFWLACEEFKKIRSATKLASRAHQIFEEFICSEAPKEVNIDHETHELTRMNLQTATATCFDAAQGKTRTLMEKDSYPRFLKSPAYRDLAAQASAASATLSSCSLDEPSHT
# Regulator of G-protein signaling 16 (Homo sapiens) + Guanine nucleotide-binding protein G(o) subunit alpha (Homo sapiens), sequence (P09471 whole entry, looked up): as the sequence (P09471 whole entry, looked up) above
# [9] = molecular target: Guanine nucleotide-binding protein G(o) subunit alpha (Homo sapiens) (UniProt P09471); test: RGS4 and Galphao interaction regulators – biochemical, single concentration, multiplexed bead flow cytometry, confirmation (AID 1840; in the data active = binding response below about 74% or above about 130%; inactive = in between); conditions: at 10 µM, actives lie on both sides
# [10] = molecular target: Guanine nucleotide-binding protein G(o) subunit alpha (Homo sapiens) + Regulator of G-protein signaling 19 (Homo sapiens) (UniProt P09471+P49795); test: RGS19 interaction with Gαo, hit retest – biochemical, single point, multiplexed bead flow cytometry, confirmation (AID 1841; in the data active = response below about 50% or above about 160%; inactive = in between;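 note: 100% = no compound control and 0% = blank background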); conditions: bead-based flow cytometry RGS19-Galphao binding; at 10 µM; actives lie on both sides
# Guanine nucleotide-binding protein G(o) subunit alpha (Homo sapiens) + Regulator of G-protein signaling 19 (Homo sapiens), sequence (P09471 whole entry, looked up): as above
# Guanine nucleotide-binding protein G(o) subunit alpha (Homo sapiens) + Regulator of G-protein signaling 19 (Homo sapiens), sequence (P49795 whole entry, looked up): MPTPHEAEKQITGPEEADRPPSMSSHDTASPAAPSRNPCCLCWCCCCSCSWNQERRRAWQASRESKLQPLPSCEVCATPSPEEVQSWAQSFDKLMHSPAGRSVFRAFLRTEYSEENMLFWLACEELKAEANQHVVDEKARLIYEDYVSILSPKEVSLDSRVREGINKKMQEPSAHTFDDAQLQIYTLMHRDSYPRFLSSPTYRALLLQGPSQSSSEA
Compound,RGS16–Galpha-o binding response [1] [%],RGS19–Galpha-o binding response [2] [%],RGS7–Galpha-o binding response [3] [%],RGS8–Galpha-o binding response [4] [%],inhibition [5],binding response (% of control) [6],response (percent of control binding) [7],response (% of control binding) [8],binding response (% of control) [9],response (percent of control binding) [10]
O=C(Nc1ccccc1)c1cc2ccccc2[nH]1,13.8,-785,89.9,67.8,0.6% (inactive),105% (inactive),103% (inactive),106% (inactive),106% (inactive),99.5% (inactive)
O=C(NC1CC1)c1ccc2c(c1)NC(=O)c1ccccc1S2,113,370,191,98.7,–,–,–,–,–,–
CC1(C)C=C2[C@H]3CC[C@@H]4[C@@]5(C)CCC(=O)C(C)(C)[C@@H]5CC[C@@]4(C)[C@]3(C)CC[C@@]2(C(=O)O)CC1,267,-110,114,134,0.1% (inactive),107% (inactive),81.6% (inactive),107% (inactive),94.2% (inactive),68.7% (inactive)
CN(C)S(=O)(=O)Oc1ccccc1C(=O)Nc1ccccc1Cl,100,70.6,223,97.6,-0.2% (inactive),97.3% (inactive),101% (inactive),100% (inactive),98.9% (inactive),83.3% (inactive)
CN(C)CCNC(=O)/C(=C/c1cccc([N+](=O)[O-])c1)NC(=O)c1ccccc1,219,-55.8,113,124,-1.3% (inactive),103% (inactive),105% (inactive),101% (inactive),104% (inactive),91.3% (inactive)
O=C(CN1CCOCC1)Nc1ccccc1,297,103,112,145,2.3% (inactive),97.1% (inactive),92.3% (inactive),94.4% (inactive),97.7% (inactive),97.1% (inactive)
O=C1CCC(=O)N(O)CCCCCNC(=O)CCC(=O)N(O)CCCCCNC(=O)CCC(=O)N(O)CCCCCN1,40.8,4280,-117,55.9,-0.3% (inactive),53.5% (active),59.4% (active),45.6% (active),61.5% (active),62.2% (inactive)
CSc1ccc(CN2C(=O)NC3(CCCCCC3)C2=O)cc1,99.1,1890,219,97.9,-1.7% (inactive),96.3% (inactive),94.7% (inactive),96.5% (inactive),97.1% (inactive),108% (inactive)
CCn1c(CSCc2c(Cl)cccc2Cl)n[nH]c1=S,46.1,1140,-29.3,55.5,1.4% (inactive),89% (inactive),89.5% (inactive),88.1% (inactive),94.2% (inactive),83.5% (inactive)
O=[N+]([O-])C(=c1ccc2c(c1)N1C3=C(CCCC3)CC3CCCCC31N=2)[N+](=O)[O-] (stereo not given),20.9,357,-195,43.8,–,–,–,–,–,–
C/C(=N\NS(=O)(=O)c1ccc(Br)cc1)c1cccs1,-881,99.9,106,95.4,1.5% (inactive),102% (inactive),103% (inactive),103% (inactive),104% (inactive),99.1% (inactive)
CCCC(=O)N=c1sc2cccc(F)c2n1C,76.5,14800,18,37.2,–,–,–,–,–,–
Cc1ccc(C)c(OCC(=O)N2CCN(C(=O)c3ccco3)CC2)c1,24.4,113,89.8,88.5,2.8% (inactive),104% (inactive),104% (inactive),107% (inactive),106% (inactive),110% (inactive)
Cc1ccc(-n2c(SCC(=O)Nc3ncc(Cl)cc3Cl)nc3ccccc32)cc1,13.7,134,83.7,76.9,1% (inactive),103% (inactive),105% (inactive),103% (inactive),104% (inactive),113% (inactive)
NC(=O)Cc1ccc2sc(-c3ccccc3)nc2c1,23.6,149,92.4,84,-0.3% (inactive),98.7% (inactive),43.6% (active),80% (inactive),55.9% (active),78.6% (inactive)
Cc1ccccc1NC(=S)N(CCCN1CCOCC1)Cc1cccs1,181,80,106,118,2.8% (inactive),104% (inactive),102% (inactive),104% (inactive),102% (inactive),107% (inactive)
COc1cc(C(=O)Nc2cc(C(F)(F)F)ccc2N2CCOCC2)ccc1O,9.57,135,84.8,70.4,0.3% (inactive),104% (inactive),102% (inactive),98.8% (inactive),97.9% (inactive),86.5% (inactive)
CN(CC(=O)NC1CCCCC1)S(=O)(=O)c1cccc2cccnc12,94.7,114,241,89.3,–,–,–,–,–,–
CC(C)Cc1nc(Nc2ccc(S(=O)(=O)N3CCCC3)cc2)c2nnn(Cc3ccccc3)c2n1,260,48.9,137,141,1.3% (inactive),94.8% (inactive),91.8% (inactive),91.9% (inactive),90.6% (inactive),95.9% (inactive)
Cc1cc(C)nc(/N=C2\NC(=O)CC(C(=O)O)N2c2ccc(Cl)cc2Cl)n1 (stereo not given),99.8,104,170,107,0.1% (inactive),102% (inactive),101% (inactive),102% (inactive),102% (inactive),101% (inactive)

Compound,RGS16–Galpha-o binding response [1] [%],RGS19–Galpha-o binding response [2] [%],RGS7–Galpha-o binding response [3] [%],RGS8–Galpha-o binding response [4] [%],inhibition [5],binding response (% of control) [6],response (percent of control binding) [7],response (% of control binding) [8],binding response (% of control) [9],response (percent of control binding) [10]
CCCC(=O)n1nc(-c2ccccc2)nc1N,14.9,-92.7,23.4,20.9,–,–,–,–,–,–
CCOC(=O)CSc1nc2c(c(=O)n(Cc3ccccc3Cl)c(=O)n2C)n1C,-55.5,98.5,88.1,78.5,0.8% (inactive),95.8% (inactive),99.8% (inactive),99.1% (inactive),94.7% (inactive),87.7% (inactive)
Nc1ccc(C(=O)OCC(=O)NC2CCS(=O)(=O)C2)cc1[N+](=O)[O-] (stereo not given),-10.3,179,289,6.98,-1.4% (inactive),101% (inactive),103% (inactive),99.9% (inactive),100% (inactive),103% (inactive)
Cc1ccc(Cn2ccc(NC(=O)c3cc(C(C)C)on3)n2)cc1,47.2,-20,43.9,55.8,–,–,–,–,–,–
CCOc1ccccc1NC(=O)c1cc(S(=O)(=O)N2CCC3(CC2)OCCO3)ccc1F,4.15,139,15.2,33,–,–,–,–,–,–
Cc1cc(=O)n2[nH]c(-c3sccc3-n3c(C)ccc3C)cc2n1,44.4,5890,-34.3,61.1,-1.8% (inactive),103% (inactive),86.4% (inactive),95.8% (inactive),89.2% (inactive),80.1% (inactive)
COC(=O)c1ccccc1OCC(=O)N1CCN(c2ccc(Cl)cc2)CC1,461,7560,290,132,–,–,–,–,–,–
COc1ccc(C(=O)NNc2cc(C)nc(NNC(=O)c3ccc(OC)cc3)n2)cc1,4.94,167,72.3,54,1.4% (inactive),108% (inactive),115% (inactive),111% (inactive),110% (inactive),107% (inactive)
NC(=O)CSc1c[nH]c2ccccc12,19.6,-48.5,25.2,27.5,-1.7% (inactive),104% (inactive),102% (inactive),110% (inactive),106% (inactive),103% (inactive)
COc1cccc(C(=O)NCCSc2ccc(Br)cc2)c1,11.1,1100,16.5,20.7,-0.2% (inactive),103% (inactive),106% (inactive),104% (inactive),104% (inactive),83.7% (inactive)
CN1CCN(C(CNS(=O)(=O)c2cccs2)c2cccnc2)CC1 (stereo not given),-5.62,168,-9.98,10.6,–,–,–,–,–,–
COc1ccc(C(=O)COC(=O)c2ccc3ccccc3n2)cc1,-0.98,167,39,28.9,-1% (inactive),95.5% (inactive),86.7% (inactive),95.4% (inactive),92.6% (inactive),93.7% (inactive)
FC(F)Oc1ccccc1C1CC(c2ccc(Br)s2)Nc2ncnn21 (stereo not given),215,-1720,163,111,2.6% (inactive),99.3% (inactive),98% (inactive),97.2% (inactive),95.9% (inactive),96% (inactive)
CCCC1C(c2ccccc2)C(C#N)(C#N)C2(C#N)CC1(N)NC2=O (stereo not given),178,474,152,116,0.8% (inactive),103% (inactive),105% (inactive),102% (inactive),103% (inactive),105% (inactive)
N#Cc1nc(COc2ccc(-c3ccccc3)cc2)oc1NCc1cccnc1,0,78.7,202,167,6.8% (inactive),156% [activator] (active),517% [activator] (active),364% [activator] (active),376% [activator] (active),565% (active)
O=C(NCc1ccc(F)cc1)C1CCC(CNc2c(N3CCOCC3)c(=O)c2=O)CC1 (stereo not given),3.97,357,-657,8.33,0% (inactive),101% (inactive),100% (inactive),98.7% (inactive),101% (inactive),98.1% (inactive)
CCCn1nnnc1NC(=O)COc1ccc(Cl)cc1C,2.27,-359,17.1,11.9,–,–,–,–,–,–
Cc1ccc(N2C(=O)C3C(c4ccccc4)(C2=O)C3(c2ccccc2)c2ccccc2)cc1 (stereo not given),13.2,310,14.4,23.3,-0.7% (inactive),91.8% (inactive),60.8% (active),80.2% (inactive),68.2% (active),75.7% (inactive)
COCCNC(=S)N/N=C/c1c(C)[nH]c2ccccc12,153,993,142,105,0.1% (inactive),105% (inactive),212% [activator] (active),134% [activator] (active),161% [activator] (active),225% (active)
